From the supplement of paper PMC6555819

Tests used:
Assay in all cases: PBM binding z-score (relative to random genomic background probes); higher = stronger binding; sequences stand for … in GC…GCGATTGACAGCGTAGAATGAAGG
[1] = tested on: FXR:RXRa (NR concentration 270 nM, RXRa partner concentration 90 nM)
Summary of the method: (§1)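 On custom Agilent 4×180K arrays, double-stranded probes with 34-nt variable regions carried direct-repeat seeds, single-nucleotide variants, half-site ablations or random human genomic background. Ligand-free nuclear receptor dimers were applied for 1 h, and binding was read with antibodies against each partner (one per run). Binding z-scores come from regression-normalized fluorescence, with the random background probes as reference.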

[2] = tested on: LXRa:RXRa (NR concentration 270 nM, RXRa partner concentration 90 nM)
Summary of the method: as §1

[3] = tested on: LXRa homodimer (NR concentration 270 nM)
Summary of the method: as §1

[4] = tested on: LXRb:RXRa (NR concentration 270 nM, RXRa partner concentration 90 nM)
Summary of the method: as §1

[5] = tested on: LXRb homodimer (NR concentration 270 nM)
Summary of the method: as §1

[6] = tested on: PPARa:RXRa (NR concentration 270 nM, RXRa partner concentration 90 nM)
Summary of the method: as §1

[7] = tested on: PPARg:RXRa (NR concentration 180 nM, RXRa partner concentration 90 nM)
Summary of the method: as §1

[8] = tested on: PPARg:RXRa 270nM:90nM, anti-RXR (NR concentration 270 nM, RXRa partner concentration 90 nM)
Summary of the method: as §1

[9] = tested on: PPARg:RXRa 30nM:10nM, anti-RXR (NR concentration 30 nM, RXRa partner concentration 10 nM)
Summary of the method: as §1

[10] = tested on: PPARg:RXRa 90nM:30nM, anti-RXR (NR concentration 90 nM, RXRa partner concentration 30 nM)
Summary of the method: as §1

[11] = tested on: PPARg:RXRa DBDmut IVT, anti-RXR (DBD mutation: RXRa K156A/R161A, NR concentration 270 nM, RXRa partner concentration 90 nM)
Summary of the method: as §1

[12] = tested on: PPARg:RXRa IVT, anti-PPARg (NR concentration 270 nM, RXRa partner concentration 90 nM)
Summary of the method: as §1

[13] = tested on: PPARg DBDmut:RXRa IVT, anti-PPARg (DBD mutation: PPARg1 K132A/R137A, NR concentration 270 nM, RXRa partner concentration 90 nM)
Summary of the method: as §1

[14] = tested on: PPARg DBDmut IVT, anti-PPARg (DBD mutation: PPARg1 K132A/R137A, NR concentration 270 nM)
Summary of the method: as §1

[15] = tested on: PPARg homodimer (NR concentration 180 nM)
Summary of the method: as §1

[16] = tested on: PXR:RXRa (NR concentration 270 nM, RXRa partner concentration 90 nM)
Summary of the method: as §1

[17] = tested on: PXR homodimer (NR concentration 270 nM)
Summary of the method: as §1

[18] = tested on: RARa:RXR (NR concentration 270 nM, RXRa partner concentration 90 nM)
Summary of the method: as §1

[19] = tested on: RARa homodimer (NR concentration 270 nM)
Summary of the method: as §1

[20] = tested on: RARb:RXRa (NR concentration 270 nM, RXRa partner concentration 90 nM)
Summary of the method: as §1

Sequence | PBM binding z-score [1] | PBM binding z-score [2] | PBM binding z-score [3] | PBM binding z-score [4] | PBM binding z-score [5] | PBM binding z-score [6] | PBM binding z-score [7] | PBM binding z-score [8] | PBM binding z-score [9] | PBM binding z-score [10] | PBM binding z-score [11] | PBM binding z-score [12] | PBM binding z-score [13] | PBM binding z-score [14] | PBM binding z-score [15] | PBM binding z-score [16] | PBM binding z-score [17] | PBM binding z-score [18] | PBM binding z-score [19] | PBM binding z-score [20]
TTACCATGGTGAAAGGTCGTTGATGCACGCCTTG | 1.54 | 1.93 | 0.41 | 2.22 | -0.316 | 4.04 | 5.88 | 6.89 | 5.62 | 8.01 | 0.72 | 2.89 | 0.347 | -0.209 | 0.983 | 2.74 | 0.676 | 3.2 | -0.159 | 1.94
CGTCCAAGGTCAGTGCTAGGTCAGTGAAAGCATT | 4.03 | 3.44 | 0.709 | 2.75 | -0.278 | 3.28 | 1.44 | 2.57 | 0.1 | 1.31 | 2.24 | 2.77 | -0.328 | -1.29 | 3.27 | 3.4 | 0.647 | 4.37 | 0.898 | 4.79
TCAGACAGGGGAAGGTAACTCAGGTACGCAGTCG | 0.82 | 1.65 | 0.166 | 1.3 | 0.859 | 0.994 | 0.622 | 2.06 | 3.77 | 2.68 | 2.26 | 0.171 | 0.134 | -0.73 | 0.755 | 0.624 | 0.441 | 0.193 | 0.801 | 0.352
ACTTACTGGTCAACGAGGTTATAGCACGCGTATA | 1.24 | 1.44 | 0.897 | 1.62 | 0.859 | 1.88 | 1.04 | 1.16 | 1.29 | 1.29 | 1.29 | 1.65 | 1.75 | 1.91 | 1.38 | 1.89 | 0.901 | 2.03 | 1.23 | 2.09
ACTCGGAGGACAAAGGTCGGAGCTACGCCAGTGA | 0.927 | 1.18 | -0.439 | 0.689 | -0.291 | 2.9 | 4.62 | 5.7 | 3.54 | 5.62 | -0.0622 | 1.75 | -0.143 | -0.29 | 0.786 | 1.29 | -0.332 | 1.84 | -0.447 | 2.34
CCAGACAGGTGAGAAGGCAACTCAGCCTCGATTA | 0.0587 | -0.0895 | -0.234 | -0.403 | -0.663 | 0.376 | 0.575 | 0.793 | -0.21 | 0.329 | 0.42 | 0.413 | -0.447 | -0.637 | 0.166 | -0.0948 | -0.133 | -0.209 | 0.0696 | 0.272
AGAACGAGGGCAATGAGATGATAGCACGGGTGGC | 0.277 | 0.121 | -0.31 | -0.282 | -0.486 | 1.02 | 1.58 | 0.593 | 0.201 | 0.528 | 3.28 | 2.47 | 1.03 | 0.417 | 0.45 | 0.149 | 0.0572 | 0.235 | 0.363 | 2.05
CTTCAAAGTTCAAGGTAACGTAACAGAAAGCAGC | 5.99 | 5.87 | 3.59 | 3.5 | 1.19 | 4.48 | 2.86 | 3.83 | 1.15 | 2.43 | 0.401 | 1.36 | 0.994 | 1 | 2.93 | 4.18 | 2.67 | 3.32 | 1.72 | 5.1
TTACCAAGGTGAAGGTCGTTTATCCCTCTGTAGA | 1.45 | 1.55 | 0.229 | 1.54 | -0.0351 | 2.47 | 2.42 | 3.95 | 1.78 | 3.31 | 2.02 | 3.38 | 0.35 | 0.225 | 0.696 | 1.7 | 0.623 | 1.65 | -0.48 | 2.2
TGAATGAGGTTACAAGATCAGGGAACGTTGCAAA | 1.8 | 1.28 | -0.302 | 1.34 | -0.31 | 3.09 | 2.14 | 2.54 | 1.05 | 1.65 | 1.92 | 3.07 | 0.903 | 1 | 0.112 | 0.754 | -0.231 | 1.68 | 0.0919 | 1.73
TCATATCGGTAAACAGGTGAAAGTCCGTAAGTTA | 0.957 | 0.857 | 0.341 | 0.799 | 0.0218 | 1.89 | 1.04 | 2.91 | 4.03 | 3.5 | 2.55 | 2.3 | 0.278 | 0.853 | 0.999 | 0.657 | 0.286 | 0.933 | 1.19 | 0.764
CCAAACAGGTGAGAAGGTAACTCAGCCTCGATTA | -0.19 | -0.0558 | -0.189 | -0.138 | -0.392 | 0.653 | 0.64 | 1.22 | 0.297 | 0.598 | 1.49 | 1.46 | 0.108 | -0.155 | 0.805 | -0.406 | 0.0845 | 0.105 | 0.426 | 0.534
TCATATAGATAAAGGTGAAAGTCGAACGATATGA | 0.837 | 1.1 | 0.162 | 1.26 | 0.134 | 2.57 | 2.33 | 3.51 | 4.36 | 4.09 | 2.13 | 1.9 | 1.06 | 1.29 | 1.18 | 0.893 | -0.0494 | 1.43 | 0.832 | 1.61
TCATATAGGTAAAAAGTGAAAGTCGGTGTGGTAA | 1.13 | 1.01 | 0.0735 | 0.858 | -0.108 | 2.62 | 3.5 | 5.44 | 5.22 | 5.77 | 4.48 | 2.54 | 1 | 0.168 | 0.986 | 0.581 | 0.658 | 0.666 | 0.947 | 0.366
